Results: PubChem BioAssay (NCI)
This is part of a sample that, as a whole, favours compounds with a hit. Of some 79,000 tested, about 15% had one in any assay. The source made the active and inactive calls. Cut-off read from the data, not from the text of the source: active = growth inhibition above about 70%; inactive = the rest.

Assays:
[1] = NCI Yeast Anticancer Drug Screen. Data for the rad52 strain (AID 147);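 note: 0% = growth of vehicle-treated control cultures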; conditions: S. cerevisiae rad52 mutant growth inhibition, hits give high values
How it was run: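 Inhibition of yeast growth, referenced to vehicle controls, was the measured output for a strain with defective DNA damage repair.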

[2] = NCI Yeast Anticancer Drug Screen. Data for the wt1 strain (AID 149);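 note: 0% = growth of vehicle-treated wt1 cultures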; conditions: S. cerevisiae wt1 strain (SPY 50644) growth inhibition, hits give high values
How it was run: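 Using yeast strain wt1, compound-induced growth inhibition was determined against vehicle-treated cultures.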

[3] = NCI Yeast Anticancer Drug Screen. Data for the rad50EPP+ strain (AID 151);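 note: 0% = growth of vehicle-treated control cultures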; conditions: S. cerevisiae rad50 mutant strain, hits give high values
How it was run: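 Genetically defined yeast (rad50EPP+, DNA damage repair alteration) is grown with compound, and inhibition of growth is expressed relative to vehicle-treated controls.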

[4] = NCI Yeast Anticancer Drug Screen. Data for the mgt1 strain (AID 153); conditions: S. cerevisiae mgt1 mutant growth inhibition, hits give high values
How it was run: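 In the mgt1 strain, test compounds were added and growth inhibition was determined relative to vehicle-treated controls.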

[5] = NCI Yeast Anticancer Drug Screen. Data for the rad50 strain (AID 155);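 note: 0% = growth of vehicle-only cultures of the same strain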; conditions: S. cerevisiae rad50 strain growth inhibition, hits give high values
How it was run: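 Relative growth inhibition (compound vs vehicle) was measured in yeast with a defined repair-gene alteration.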

[6] = NCI Yeast Anticancer Drug Screen. Data for the mec2-1 strain (AID 157); conditions: S. cerevisiae mec2-1 strain, hits give high values
How it was run: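 Each compound was tested on mec2-1 yeast, a strain altered in DNA damage repair or cell cycle control. Growth inhibition is reported relative to vehicle.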

[7] = NCI Yeast Anticancer Drug Screen. Data for the rad14 strain (AID 159);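 note: 0% = growth of vehicle-treated control cultures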; conditions: S. cerevisiae rad14 strain growth inhibition, hits give high values
How it was run: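 Screen for anticancer potential: a yeast strain altered in DNA damage repair is grown with compound, and reduced growth is quantified against vehicle controls.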

[8] = NCI Yeast Anticancer Drug Screen. Data for the sgs1 mgt1 strain (AID 161);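 note: 0% = growth of cultures given vehicle only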; conditions: S. cerevisiae sgs1 mgt1 strain, hits give high values
How it was run: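 Read-out: growth inhibition vs vehicle controls. Cells: mutant yeast strain deficient in DNA damage repair.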

[9] = NCI Yeast Anticancer Drug Screen. Data for the cln2 rad14 strain (AID 165);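 note: 0% = growth equal to vehicle treated cultures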; conditions: S. cerevisiae cln2 rad14 strain, hits give high values
How it was run: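 Test compounds were added to cln2 rad14 yeast cultures; inhibition of growth was then determined by comparison with vehicle treatment.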

[10] = NCI Yeast Anticancer Drug Screen. Data for the bub3 strain (AID 167); conditions: S. cerevisiae bub3 mutant strain, hits give high values
How it was run: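 Screening used yeast with an engineered genetic alteration affecting cell cycle control. Compound-exposed cultures were compared with vehicle cultures, and reduced growth was taken as inhibition.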

[11] = NCI Yeast Anticancer Drug Screen. Data for the mlh1 strain (AID 171);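 note: 0% = growth of vehicle-treated control cultures of the same strain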; conditions: S. cerevisiae mlh1 strain growth inhibition, hits give high values
How it was run: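 Inhibition values reflect reduced yeast growth in the presence of compound, referenced to vehicle controls, using a strain chosen for its alteration in DNA repair or cell cycle control.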

[12] = NCI Yeast Anticancer Drug Screen. Data for the sgs1 strain (AID 173);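 note: 0% = growth of vehicle-only control cultures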; conditions: S. cerevisiae sgs1 mutant, hits give high values
How it was run: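 Vehicle-treated cultures served as reference for growth inhibition of a yeast strain altered in DNA damage repair or cell cycle control after compound exposure.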

[13] = NCI Yeast Anticancer Drug Screen. Data for the mlh1 rad18 strain (AID 175); conditions: S. cerevisiae mlh1 rad18 strain growth inhibition, hits give high values
How it was run: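 Inhibition values reflect reduced growth of mutant yeast versus vehicle-treated controls following compound exposure; the mutations affect DNA damage repair.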

[14] = NCI Yeast Anticancer Drug Screen. Data for the rad18 strain (AID 177); conditions: S. cerevisiae rad18 mutant growth inhibition, hits give high values
How it was run: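 Steps: expose repair-mutant yeast to compound; measure growth; express as inhibition relative to vehicle control.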

[15] = NCI Yeast Anticancer Drug Screen. Data for the CLN2oe strain (AID 163);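 note: 0% = growth of vehicle-only control cultures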; conditions: S. cerevisiae CLN2oe strain, hits give high values
How it was run: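 First, the altered yeast strain was treated with each compound; second, its growth was measured; finally, inhibition was derived by comparison with vehicle controls.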

[16] = NCI Yeast Anticancer Drug Screen. Data for the wt2 strain (AID 169);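 note: 0% = growth of vehicle-treated yeast cultures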; conditions: S. cerevisiae wt2 strain growth inhibition, hits give high values
How it was run: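 The panel's yeast strains carry defined changes in DNA repair or cell cycle genes. Each strain is grown with compound, and growth loss is scored relative to vehicle.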

[17] = at 5.0 µM (retest, dose inferred, filed as 0.5)
[18] = at 50.0 µM (retest, dose inferred, filed as 5.0)

Measured: growth inhibition

CN(C)N=Nc1ccc(N(C)C)cc1
active: [5]; at 50.0 µM 82.5% | [13]; [18] 77% | [13]; at 50.0 µM 70.3%
inactive: [1]; at 1.2 µM -1% | [1]; at 3.7 µM 1% | [1]; at 11.0 µM 4% | [1]; at 33.0 µM 16% | [1]; at 100.0 µM 53% | [2]; at 1.2 µM 1% | [2]; at 3.7 µM -4% | [2]; at 11.0 µM -3% | [2]; at 33.0 µM -2% | [2]; at 100.0 µM 5% | [3]; at 1.2 µM 4% | [3]; at 3.7 µM 8% | [3]; at 11.0 µM 31% | [3]; at 33.0 µM 53% | [3]; at 100.0 µM 55% | [4]; at 1.2 µM -3% | [4]; at 3.7 µM -3% | [4]; at 11.0 µM -1% | [4]; at 33.0 µM 19% | [4]; at 100.0 µM 12% | [5]; at 1.2 µM 1% | [5]; at 3.7 µM 1% | [5]; [17] -7% | [5]; at 11.0 µM 3% | [5]; at 33.0 µM 5% | [5]; [18] 27% | [5]; at 100.0 µM 14% | [6]; at 1.2 µM 2% | [6]; at 3.7 µM 3% | [6]; [17] -9% | [6]; at 11.0 µM 3% | [6]; at 33.0 µM 7% | [6]; [18] -9% | [6]; at 50.0 µM 16.4% | [6]; at 100.0 µM 9% | [7]; at 1.2 µM -1% | [7]; at 3.7 µM 0% | [7]; at 11.0 µM 2% | [7]; at 33.0 µM 3% | [7]; at 100.0 µM 7% | [8]; [17] 2% | [8]; [18] 51% | [8]; at 50.0 µM 20.9% | [9]; [17] 2% | [9]; [18] 8% | [9]; at 50.0 µM 44.1% | [10]; at 1.2 µM 0% | [10]; at 3.7 µM -3% | [10]; [17] 18% | [10]; at 11.0 µM -7% | [10]; at 33.0 µM -5% | [10]; [18] 33% | [10]; at 50.0 µM 12.3% | [10]; at 100.0 µM 3% | [11]; at 1.2 µM -2% | [11]; at 3.7 µM -3% | [11]; at 11.0 µM 1% | [11]; at 33.0 µM 3% | [11]; at 100.0 µM 10% | [12]; at 1.2 µM 0% | [12]; at 3.7 µM 4% | [12]; at 11.0 µM 6% | [12]; at 33.0 µM 15% | [12]; at 100.0 µM 28% | [13]; [17] 23% | [14]; at 1.2 µM 1% | [14]; at 3.7 µM 1% | [14]; at 11.0 µM -15% | [14]; at 33.0 µM 11% | [14]; at 100.0 µM 29%

COc1ccc2nc3cccc([N+](=O)[O-])c3c(NCCCCCC(=O)O)c2c1
inactive: [2]; at 1.2 µM 2% | [2]; at 3.7 µM 29% | [3]; at 1.2 µM 38% | [4]; at 1.2 µM 0% | [4]; at 3.7 µM 26% | [6]; at 1.2 µM 63% | [15]; at 1.2 µM 2% | [15]; at 3.7 µM 50% | [10]; at 1.2 µM -11% | [10]; at 3.7 µM 34% | [10]; [17] 2% | [16]; at 1.2 µM 6% | [16]; at 3.7 µM 42% | [11]; at 1.2 µM 23% | [11]; at 3.7 µM 63%
active: [1]; at 1.2 µM 87% | [1]; at 3.7 µM 96% | [1]; at 11.0 µM 97% | [1]; at 33.0 µM 98% | [1]; at 100.0 µM 98% | [2]; at 11.0 µM 93% | [2]; at 33.0 µM 98% | [2]; at 100.0 µM 98% | [3]; at 3.7 µM 81% | [3]; at 11.0 µM 95% | [3]; at 33.0 µM 97% | [3]; at 100.0 µM 98% | [4]; at 11.0 µM 91% | [4]; at 33.0 µM 97% | [4]; at 100.0 µM 99% | [5]; at 1.2 µM 84% | [5]; at 3.7 µM 94% | [5]; [17] 97% | [5]; at 11.0 µM 96% | [5]; at 33.0 µM 97% | [5]; [18] 98% | [5]; at 50.0 µM 87% | [5]; at 100.0 µM 97% | [6]; at 3.7 µM 96% | [6]; [17] 96% | [6]; at 11.0 µM 97% | [6]; at 33.0 µM 98% | [6]; [18] 99% | [6]; at 50.0 µM 91% | [6]; at 100.0 µM 99% | [8]; [17] 95% | [8]; [18] 99% | [8]; at 50.0 µM 82.7% | [15]; at 11.0 µM 91% | [15]; at 33.0 µM 97% | [15]; at 100.0 µM 98% | [9]; [17] 99% | [9]; [18] 99% | [9]; at 50.0 µM 88.8% | [10]; at 11.0 µM 96% | [10]; at 33.0 µM 97% | [10]; [18] 99% | [10]; at 50.0 µM 87.2% | [10]; at 100.0 µM 99% | [16]; at 11.0 µM 94% | [16]; at 33.0 µM 97% | [16]; at 100.0 µM 99% | [11]; at 11.0 µM 94% | [11]; at 33.0 µM 97% | [11]; at 100.0 µM 98% | [12]; at 1.2 µM 90% | [12]; at 3.7 µM 93% | [12]; at 11.0 µM 98% | [12]; at 33.0 µM 98% | [12]; at 100.0 µM 98% | [13]; [17] 97% | [13]; [18] 98% | [13]; at 50.0 µM 82.6% | [14]; at 1.2 µM 96% | [14]; at 3.7 µM 96% | [14]; at 11.0 µM 96% | [14]; at 33.0 µM 97% | [14]; at 100.0 µM 98%
